In the library only some 1.1% were active in any assay of this set; here they are far more common.
Eya2 phos inh: qHTS Assay for Inhibitors of the Phosphatase Activity of Eya2; Potency, µM (top dose mostly 76.9 µM), for the others: at the top dose activity, negative = inhibition, actives largely listed as inhibitors; 0.006% of 330,000 active; recombinant Eya2, OMFP fluorescence dephosphorylation (OMFP is methylfluorescein phosphate); AID 488837, 2010; Protein phosphatase EYA2 (Homo sapiens), O00167
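Eya2 protein (added as 0.2 uM solution) was preincubated with compound for 10 min at ambient temperature in 50 mM HEPES pH 7.5, 50 mM NaCl, 5 uM MgCl2, 0.05% BSA, 1 mM DTT. OMFP (added at 50 uM) then reacted 10 min; fluorescence read at 485/525 nm.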
RGS4 inh: Inhibitors of Regulator of G Protein Signaling (RGS) 4: qHTS. Regulator of G-protein signaling 4 (Homo sapiens), P49798. Transcreener GDP fluorescence polarization, RGS4-accelerated GTP hydrolysis. Potency, µM (doses to about 114 µM), without a hit: at the highest dose activity change, negative = inhibition, actives largely listed as inhibitors. 0.039% of 390,000 active; note: nearly all actives have a fitted effect of over 75% in size
Target sequence (P49798 whole entry, looked up): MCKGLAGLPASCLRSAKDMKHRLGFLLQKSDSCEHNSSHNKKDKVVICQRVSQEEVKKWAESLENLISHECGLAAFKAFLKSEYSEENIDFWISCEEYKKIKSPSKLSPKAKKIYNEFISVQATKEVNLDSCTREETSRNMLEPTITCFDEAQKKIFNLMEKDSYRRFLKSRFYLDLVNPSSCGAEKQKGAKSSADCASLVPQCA
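MLSMR compounds (23 nl, pin-transferred) preincubated 10 min at room temperature with a 500nM (2x) first reagent, then RGS4 at 900nM (2x) plus Transcreener GDP mix added; fluorescence polarization (620/688 nm) read before and after 90 min at 30 °C.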
TrxR1 substrate: qHTS Assay for Substrates of Mammalian Selenoprotein Thioredoxin Reductase 1 (TrxR1): qHTS | Thioredoxin reductase 1, cytoplasmic (Rattus norvegicus), O89049 | purified TrxR1 substrate turnover, NADPH consumption readout | Potency, µM (doses to about 114 µM), inactives show top-dose activity change, negative = substrate turnover | 0.01% of 390,000 active | AID 588456, 2011; note: nearly all actives have a fitted effect of over 50% in size
Target sequence (O89049 whole entry, looked up): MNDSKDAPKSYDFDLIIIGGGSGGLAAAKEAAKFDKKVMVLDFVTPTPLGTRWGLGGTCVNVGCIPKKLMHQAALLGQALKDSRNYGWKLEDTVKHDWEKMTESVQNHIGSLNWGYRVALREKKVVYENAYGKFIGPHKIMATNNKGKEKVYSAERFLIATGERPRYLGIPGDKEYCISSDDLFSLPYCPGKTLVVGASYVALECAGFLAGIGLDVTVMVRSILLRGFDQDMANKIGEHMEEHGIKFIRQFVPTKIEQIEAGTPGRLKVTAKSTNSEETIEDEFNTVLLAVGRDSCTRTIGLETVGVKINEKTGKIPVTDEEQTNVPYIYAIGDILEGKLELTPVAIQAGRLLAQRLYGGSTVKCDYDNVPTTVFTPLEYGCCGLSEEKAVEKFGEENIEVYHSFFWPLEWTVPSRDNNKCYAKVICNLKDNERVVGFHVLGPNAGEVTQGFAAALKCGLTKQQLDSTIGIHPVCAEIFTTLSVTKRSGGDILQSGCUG
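Rat TrxR1, dispensed at 90 nM, was prereduced with 400 uM NADPH (final) for 5 min at ~22 deg C, then incubated with compound 15 min before 400 uM selenite. A first-read NADPH fluorescence drop versus no-compound background flagged substrates.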
mIDH1 inhibitor: qHTS for Inhibitors of mutant isocitrate dehydrogenase 1 (IDH1): qHTS | Isocitrate dehydrogenase [NADP] cytoplasmic (Homo sapiens), O75874 | IDH1-R132H enzyme, NADPH consumption, diaphorase/resazurin fluorescence | Potency, µM (top dose mostly 76.6 µM), without a hit: top-dose activity change, negative = inhibition, hits mostly inhibitors | 0.093% of 390,000 active | AID 602179, 2012; note: nearly all actives have a fitted effect of over 65% in size
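IDH1-R132H (0.5 ug/mL dispensed) in pH 7.5 Tris buffer was preincubated 30 min with compound, then given a substrate mix of 0.016 mM NADPH and 2 mM alpha-KG for 80 min at room temperature; remaining NADPH was read by diaphorase/resazurin fluorescence.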
rTrxR1 inhibitor: qHTS Assay for Inhibitors of Mammalian Selenoprotein Thioredoxin Reductase 1 (TrxR1): qHTS. Thioredoxin reductase 1, cytoplasmic (Rattus norvegicus), O89049. recombinant rTrxR1, NADPH fluorescence consumption, selenite substrate. Potency, µM (highest dose often 114 µM), for the others: top-dose activity change, negative = inhibition, actives largely listed as inhibitors. 1% of 390,000 active; note: nearly all actives have a fitted effect of over 65% in size
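Rat TrxR1 (90 nM in the dispensed reagent) was pre-reduced with 400 uM NADPH for 5 min at room temperature, then incubated with compound for 15 min. After 400 uM selenite was added, NADPH fluorescence (Ex 340/Em 450 nm) was followed for 8 min.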
Active calls of the source: *; u = inconclusive; x = not tested or not shown; [ ] = dose if it differs, or a comment. Calls come from the whole dose curve; as a rule, active = well fitted curve in the direction sought with a large enough effect; inconclusive = small, poorly fitted or top-dose-only effect, or another doubt; inactive = no such curve, though single readings can be large; an effect the other way counts as inactive or inconclusive. % is set by controls: 0 for no effect and ±100 for the full control effect; potency is the fitted concentration of half-maximal effect.

SMILES	Eya2 phos inh	RGS4 inh	TrxR1 substrate	mIDH1 inhibitor	rTrxR1 inhibitor
O=C1NC(c2ccc(Br)cc2)Nc2sc3c(c21)CCC3 (stereo unspecified)	-16%	u	5%	-3%	u
CC(=O)Nc1ccc(C(=O)COC(=O)CCS(=O)(=O)c2ccccc2)cc1	17%	-28%	-3%	-8%	5%
CCC1=C[C@@H]2CN(C1)Cc1c([nH]c3ccccc13)[C@@](C(=O)OC)(c1cc3c(cc1OC)N(C)[C@H]1[C@@](O)(C(=O)OC)[C@H](OC(C)=O)[C@]4(CC)C=CCN5CC[C@]31[C@@H]54)C2	x	x	4%	x	28µM*
COc1ccc(/C=C2\SC(N)=NC2=O)cc1	1%	-29%	0%[57.1 µM]	-4%	-6%[57.1 µM]
Nc1ccccc1SC1CC(=O)N(c2ccc3c(c2)OCO3)C1=O (stereo unspecified)	-4%	-20%	2%	-8%	12%
Nc1nnc(CC(=O)N/N=C/c2cc([N+](=O)[O-])cc(Br)c2O)s1	5%	u	-14%	2%	35µM*
O=S(=O)(NC(=S)NC1CCCCC1)c1ccccc1	5%	25%	-6%	-7%	3.2µM*
Cc1ccc(/C=C2\CCC3=C2OC(N)=C(C#N)C3c2ccc(C)cc2)cc1 (stereo unspecified)	14%	-29%	-9%	2%	50µM*
COc1ccc(C(=O)N2CCN(Cc3cc(OC)c(O)c(OC)c3)CC2)cc1OC	5%	23%	12%	3%	25µM*
CCCCCS(=O)(=O)c1oc(-c2cccs2)nc1S(=O)(=O)c1ccc(C)cc1	x	-7%	7%	15%	1.6µM*
CCOc1ccc(NC(=O)c2nc(S(=O)(=O)Cc3ccccc3F)ncc2Cl)cc1	x	u	7%	-20%	1.8µM*
COc1ccc(N=Cc2nc(-c3ccccc3)oc2OC(C)=O)cc1	-4%	-13%	7%	8%	13µM*
C=CCN(c1ccccc1)S(=O)(=O)c1ccc2c(c1)N(C(C)=O)CCO2	6%	-33%[56.9 µM]	-5%	0%	-4%
CCCCN(C)C(=O)C1CCN(c2ccc(S(=O)(=O)N3CCOCC3)cc2[N+](=O)[O-])CC1	-2%	-4%	-3%	6%	3%
C/C(=N\NC(=O)c1ccc(C(=O)N/N=C(\C)c2ccco2)o1)c1ccco1	-10%	-13%	0%[57.1 µM]	2%	7%[57.1 µM]
NS(=O)(=O)c1ccc(NC(=S)Nc2cc(Cl)c(Cl)cc2Cl)cc1	1%	-19%	-3%	7%	35µM*
Cc1ccc(/C=C/C(=O)OCC(=O)N2CC(=O)Nc3ccccc32)o1	u	u	-7%[57.1 µM]	-3%	28µM*
COc1ccc(CCC(=O)NCc2ccco2)cc1	-28%	-25%	16%[57.1 µM]	6%	11µM*
Cc1ccc(C2=NN(C(=O)CCl)C(c3ccco3)C2)o1 (stereo unspecified)	-10%	u	3%[57.1 µM]	8%	22µM*
O=C(O)CC1=C(O)C(=O)N(c2ccccc2)C1c1ccc(Br)cc1 (stereo unspecified)	6%	-16%	1%	2%	u
COc1cc(-c2nc3sccn3c2Nc2c(C)cccc2C)ccc1O	x	-47%	-5%	x	16µM*
CCCCn1c(CCC(=O)O)ccc1-c1cccs1	14%	-41%	14%	-11%	35µM*
CCOc1ncccc1C(=O)OCC(=O)Nc1ccc(-c2nc3ccc(C)cc3s2)cc1	-8%	26%	40%	4%	-3%
Nc1nc(Br)c2c(F)cccc2c1-c1ccc(Cl)cc1	3%	37%	13%	8%	5.6µM*
CCC/C(O)=C1\C(=O)CC(C)(C)CC1=Nc1ccc(OC)cc1	-4%	19%	-7%	-10%	-2%
SMILES	Eya2 phos inh	RGS4 inh	TrxR1 substrate	mIDH1 inhibitor	rTrxR1 inhibitor
Clc1ccccc1CSc1nnc(-c2cccnc2)n1Cc1ccco1	-1%	-51%	1%	-1%	25µM*
O=C(O)/C=C/C(=O)Nc1ccc(Oc2ncnc3cc(Cl)ccc23)nc1	-1%	-10%	4%	0%	56µM*
O=c1c(C(c2ccc(F)cc2)c2c(O)nc3n(c2=O)CCS3)c(O)nc2n1CCS2	0%	-56%	6%[57.1 µM]	3%	13µM*
COc1ccc2c(c1)CCc1c(C(=O)N3CCOCC3)noc1-2	-6%	-24%	-2%	1%	20µM*
CC(=O)NN1C(=O)/C(=C/c2ccc(Br)o2)SC1=S	22%	-45%[11.4 µM]	-6%[57.1 µM]	9%	25µM*
CC(=O)CC[N+](C)(C)C	x	-44%	-2%	-1%	2.2µM*
O=C(O)/C=C/C(=O)NNC(=O)c1cc(-c2ccccc2)n[nH]1	-1%	u	10%	-1%	6.3µM*
COc1ccc(/C=C2\N=C(C)OC2=O)cc1OC(C)=O	6%	-23%	-15%	-8%	45µM*
COc1cc(SC)ccc1C(=O)N(C)CC(=O)Nc1cccc2ccccc12	-18%	-28%	0%	3%	0%
O=C(NCc1ccco1)c1ccccc1NS(=O)(=O)c1ccc(Cl)s1	-14%	-51%	1%	0%	45µM*
COc1ccc(/C=C2\C(=O)ON=C2c2ccccc2)cc1	9%	-100%[56.9 µM]	-7%	-10%	14µM*
COc1ccc(C2=NN(C(C#N)c3ccc(OC)c(OC)c3)C(c3ccccc3)C2)cc1 (stereo unspecified)	10%	5%	-7%	3%	u
CN=c1scc(-c2ccc(Cl)cc2)n1C	-16%	-18%	-2%	1%	8%[57.1 µM]
COC(=O)/C(=C\c1ccc([N+](=O)[O-])o1)NC(=O)c1ccccc1	-6%	0%	-15%	4%	32µM*
CCCc1nc2sc3c(SCC(=O)NCc4ccco4)ncnc3c2c2c1CCC2	4%	u	2%	4%	45µM*
CCC1CCCCN1S(=O)(=O)c1ccc(NC(=O)c2nc(S(C)(=O)=O)ncc2Cl)cc1 (stereo unspecified)	3%	u	-2%	-1%	7.1µM*
CCn1c(=N)c(S(=O)(=O)c2ccccc2)cc2c(=O)n3ccccc3nc21	-4%	9%	63%[57.1 µM]	0%	46%[57.1 µM]
CCOC(=O)C1(CCOc2ccccc2)CCN(Cc2cccn2-c2cccnc2)CC1	-4%	-2%	2%	0%	14%
COc1ccc(C(=O)CCN2CCN(c3ccccc3F)CC2)cc1	-10%	12%[11.4 µM]	4%	-6%	1.6µM*
CN(C)c1ccc(C=O)cc1	x	x	-19%	x	-22%

From PubChem
